# Measured values from PubChem BioAssay (EPA / NIEHS).
# Values joined by “and” are separate entries in the source; they are usually repeats but may differ in a detail not shown here. Equal values may be shown once. Records with an inconclusive call do not appear. Some compounds were tested as several samples or in several runs, with calls that do not always agree. Active and inactive are the calls of the source. The calls were made as follows: active = hit-call score of the fitted dose curve at least 0.9, where 1 is the maximum; inconclusive = response in the unintended direction; inactive = score below 0.9.
# Assays:
# [1] = ATG_XTT_Cytotoxicity: Cytotoxicity Assessment in the Attagene TRANS-FACTORIAL HepG2 Assay (AID 2283584);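 as to AC50: cells exposed to compound for 24 h before reading; active means loss of viability signal versus DMSO baseline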
# In short: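 Cells: human HepG2, transiently transfected with MRTU reporter constructs. Exposure 24 h. Readout: XTT, cell number. Baseline/neg ctrl DMSO; loss-of-signal scored.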
# [2] = TOX21_p53_BLA_p2_viability: Viability Assessment in the Tox21 HCT-116 p53 Agonism Beta-lactamase Assay, Phase 2 (AID 2283591);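 also: compound exposure lasted 16 h at 37 °C; actives lower the ATP signal meaning cytotoxicity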
# In short: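 Cytotoxicity readout: CellTiter-Glo ATP luminescence, 30 min at room temperature, after the beta-lactamase read. Cells were HCT116 exposed 16 h at 37C to compounds pin-transferred at 217-fold dilution from DMSO stocks.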
# [3] = target: Cellular tumor antigen p53 (Homo sapiens) (UniProt P04637); assay: TOX21_p53_BLA_p2_ratio: Tox21 HCT-116 p53 Agonism Beta-lactamase Assay, Ratio, Phase 2 (AID 2283592)
# In short: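 HCT116 p53-bla; 4000 cells/well; 5 h pre-incubation; cpd in DMSO, 217-fold dilution; 16 h 37C/5% CO2; CCF4-AM 2 h RT; Ex 405, Em 460/530 ratio; DMSO = baseline; positive fitting direction.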
# [4] = TOX21_p53_BLA_p3_viability: Viability Assessment in the Tox21 HCT-116 p53 Agonism Beta-lactamase Assay, Phase 3 (AID 2283593);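 also: cells exposed to compound for 16 h before reading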
# In short: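 Cellular ATP was quantified by CellTiter-Glo luminescence, read after 30 min at room temperature. Beforehand, HCT116 cells (4000/well) received compound 5 h post-seeding, 217-fold diluted from DMSO, then incubated 16 h at 37C.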
# [5] = target: Cellular tumor antigen p53 (Homo sapiens) (UniProt P04637); assay: TOX21_p53_BLA_p3_ratio: Tox21 HCT-116 p53 Agonism Beta-lactamase Assay, Ratio, Phase 3 (AID 2283596)
# In short: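 HCT116 p53-bla cells (4000/well) given compound in DMSO (217-fold dilution) after 5 h, incubated 16 h at 37C. CCF4-AM substrate 2 h at room temperature; 460/530 nm emission ratio, gain fitted against DMSO.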
# [6] = TOX21_p53_BLA_p4_viability: Viability Assessment in the Tox21 HCT-116 p53 Agonism Beta-lactamase Assay, Phase 4 (AID 2283597);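 also: hits lower the luminescence signal meaning cytotoxicity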
# In short: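 Cells plated, 5 h pre-incubation; DMSO compounds pinned (217-fold dilution); 16 h, 37C/5% CO2; CCF4-AM 2 h RT; CellTiter-Glo 30 min RT; luminescence read.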
# [7] = target: Cellular tumor antigen p53 (Homo sapiens) (UniProt P04637); assay: TOX21_p53_BLA_p5_ratio: Tox21 HCT-116 p53 Agonism Beta-lactamase Assay, Ratio, Phase 5 (AID 2283599)
# In short: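 Beta-lactamase reporter ratio (blue 460 nm over green 530 nm, 405 nm excitation) after 2 h CCF4-AM loading, in HCT-116 cells exposed 16 h at 37 C to compounds pinned at 217-fold dilution. Increases relative to DMSO baseline scored.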
# [8] = TOX21_p53_BLA_p5_viability: Viability Assessment in the Tox21 HCT-116 p53 Agonism Beta-lactamase Assay, Phase 5 (AID 2283600)
# In short: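 4000 cells/well; 5 h pre-incubation; DMSO compounds pin-transferred, 217-fold dilution; 16 h, 37C/5% CO2; CCF4-AM 2 h RT; CellTiter-Glo 30 min RT; luminescence.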
# [9] = target: Cellular tumor antigen p53 (Homo sapiens) (UniProt P04637); assay: TOX21_p53_BLA_p4_ratio: Tox21 HCT-116 p53 Agonism Beta-lactamase Assay, Ratio, Phase 4 (AID 2283601)
# In short: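 Signal is the blue/green (460nm/530nm) ratio of cleaved versus uncleaved CCF4-AM substrate, read after 2 h substrate loading. Cells were HCT116 carrying the p53-responsive beta-lactamase reporter, dosed 16 h at 37C, 5% CO2; CellTiter-Glo measured in parallel.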
# [10] = STM_H9_OrnCyssISnorm_ratio: Stemina devTOX quickPredict H9 human embryonic stem cell (hESC)-based Assay for Ornithine (ORN):Cystine (CYSS) Ratio (AID 2283714)
# In short: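 Steps: H9 hESCs in pluripotent state dosed 72h, medium plus compound renewed every 24h; conditioned medium from the final 24h deproteinized in 40% acetonitrile; ORN and CYSS quantified by UPLC-HRMS with C13 spike-ins; ratio relative to vehicle.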
# [11] = tested on: Thyroperoxidase (TPO), gene 54314; assay: CCTE_Simmons_AUR_rTPO: CCTE's Amplex UltraRed Assay for Thyroperoxidase (TPO) Inhibition, Simmons Lab (AID 2283662);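 also: potency for loss of signal meaning inhibition of peroxidase activity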
# In short: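 Rat thyroid microsomes (5 ug protein) were incubated with test compound (8 concentrations, 5 nM–87.5 uM final, 0.5% DMSO), 25 uM Amplex UltraRed and 300 uM H2O2 in 200 mM phosphate buffer for 30 min at 37C in the dark; fluorescence read at 544/590 nm.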
# [12] = CCTE_Simmons_CellTiterGLO_HEK293T: Viability Assessment in CCTE's Assays for Thyroperoxidase (TPO) Inhibition, Simmons Lab (AID 2283665);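 also: cells exposed to compound for 24 h before readout; actives reduce ATP signal below DMSO vehicle meaning cytotoxicity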
# In short: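 Cytotoxicity counter-screen: human HEK293T cells in low-serum (1% FBS) medium receive test chemical, 5 nM to 87.5 uM final, for 24 h; ATP is quantified by luciferase luminescence.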
# [13] = target: Luciferin 4-monooxygenase (Photinus pyralis) (UniProt P08659); assay: CCTE_Simmons_QuantiLum_inhib_2: CCTE's Firefly Luciferase Inhibition Assay, Simmons Lab (AID 2283767)
# In short: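 Counter-screen for nonspecific enzyme inhibition: purified firefly luciferase incubated 30 min at 37C with chemicals up to 87.5 uM final, then luminescence measured after luciferin/dATP injection; activity fitted against DMSO baseline.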
# Chain of Cellular tumor antigen p53 (Homo sapiens) (P04637 whole entry, looked up): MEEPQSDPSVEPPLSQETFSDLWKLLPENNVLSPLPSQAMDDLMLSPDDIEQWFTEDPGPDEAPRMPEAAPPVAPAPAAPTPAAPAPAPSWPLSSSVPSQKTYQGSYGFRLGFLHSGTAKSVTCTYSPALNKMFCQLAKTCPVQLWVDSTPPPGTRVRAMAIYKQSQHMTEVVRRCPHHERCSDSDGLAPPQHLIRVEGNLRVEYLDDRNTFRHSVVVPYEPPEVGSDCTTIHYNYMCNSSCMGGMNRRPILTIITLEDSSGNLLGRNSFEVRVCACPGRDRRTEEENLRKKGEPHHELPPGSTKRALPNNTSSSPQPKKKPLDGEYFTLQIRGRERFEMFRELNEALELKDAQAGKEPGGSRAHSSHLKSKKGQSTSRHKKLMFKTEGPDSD
# Chain of Luciferin 4-monooxygenase (Photinus pyralis) (P08659 whole entry, looked up): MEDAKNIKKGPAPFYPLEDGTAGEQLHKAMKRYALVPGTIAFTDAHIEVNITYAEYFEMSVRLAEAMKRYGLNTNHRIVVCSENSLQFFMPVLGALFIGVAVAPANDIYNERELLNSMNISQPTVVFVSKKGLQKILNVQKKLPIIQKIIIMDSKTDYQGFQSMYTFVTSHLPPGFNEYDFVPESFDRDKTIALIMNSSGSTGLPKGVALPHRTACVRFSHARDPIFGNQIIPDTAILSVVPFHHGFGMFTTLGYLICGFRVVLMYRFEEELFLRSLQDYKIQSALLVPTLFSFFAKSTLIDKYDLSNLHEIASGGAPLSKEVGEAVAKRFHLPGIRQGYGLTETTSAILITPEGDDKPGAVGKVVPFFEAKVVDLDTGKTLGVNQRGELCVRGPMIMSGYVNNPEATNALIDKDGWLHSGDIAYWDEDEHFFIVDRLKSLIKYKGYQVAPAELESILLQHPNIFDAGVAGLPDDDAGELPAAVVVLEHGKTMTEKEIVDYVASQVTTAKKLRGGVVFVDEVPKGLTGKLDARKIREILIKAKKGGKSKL
smiles,measurement,setting,value
Brc1nc2ccccc2s1,outcome,[1],inactive
same,outcome,[2],inactive
same,outcome,[3],inactive
same,outcome,[4],inactive
same,outcome,[5],inactive
same,outcome,[6],inactive
same,outcome,[7],inactive
same,outcome,[8],inactive
same,outcome,[9],inactive
O=C1OC(=O)c2ccc3c4c(ccc1c24)C(=O)OC3=O,outcome,[1],inactive
CO[Si](CCCOCC1CO1)(OC)OC (stereo unspecified),outcome,[1],inactive
same,outcome,[2],inactive
same,AC50,[3],86.5 µM (active)
same,outcome,[4],inactive
same,outcome,[5],inactive
same,outcome,[6],inactive
same,outcome,[7],inactive
same,outcome,[8],inactive
same,outcome,[9],inactive
CC(C)=CCCC(C)O (stereo unspecified),outcome,[1],inactive
O=C=NCc1cccc(CN=C=O)c1,outcome,[1],inactive
N#CCCOCCC#N,outcome,[1],inactive
CCN=c1cc2oc3cc(NCC)c(C)cc3c(-c3ccccc3C(=O)OCC)c-2cc1C,AC50,[1],32 µM (active)
same,AC50,[2],38.3 µM (active) and 45.9 µM (active)
same,AC50,[3],16 µM (active) and 6.62 µM (active)
same,AC50,[4],59.6 µM (active) and 36.8 µM (active)
same,AC50,[5],17.8 µM (active) and 31.3 µM (active)
same,AC50,[6],67.5 µM (active) and 58.2 µM (active)
same,AC50,[7],21.9 µM (active) and 32 µM (active)
same,AC50,[8],60.8 µM (active) and 63.2 µM (active)
same,AC50,[9],35.8 µM (active) and 44.5 µM (active)
same,AC50,[10],0.0769 µM (active)
CCC(Cc1c(I)cc(I)c(N)c1I)C(=O)O (stereo unspecified),outcome,[1],inactive
same,outcome,[2],inactive
same,outcome,[3],inactive
same,outcome,[4],inactive
same,outcome,[5],inactive
same,AC50,[6],69.9 µM (active)
same,outcome,[6],inactive
same,outcome,[7],inactive
same,outcome,[8],inactive
same,outcome,[9],inactive
CCCCCCCCCCCC(=O)Cl,outcome,[1],inactive
OCCCc1cccnc1,outcome,[1],inactive
CCCCCCCC/C=C\CCCCCCCC(=O)N(C)CC(=O)O,AC50,[1],128 µM (active)
same,AC50,[2],37.1 µM (active)
same,AC50,[3],51.5 µM (active)
same,AC50,[4],45.1 µM (active)
same,AC50,[5],81.1 µM (active)
same,AC50,[6],83.3 µM (active)
same,AC50,[7],79.6 µM (active)
same,AC50,[8],43.7 µM (active)
same,AC50,[9],83.7 µM (active)
same,AC50,[11],16.4 µM (active)
same,AC50,[12],24.4 µM (active)
same,outcome,[13],inactive
CCCCCC/C=C/CCCCCCCC(=O)O,outcome,[1],inactive
same,outcome,[2],inactive
same,outcome,[3],inactive
same,outcome,[4],inactive
same,outcome,[5],inactive
same,outcome,[6],inactive
same,outcome,[7],inactive
same,outcome,[8],inactive
same,outcome,[9],inactive
COc1ccccc1C=O,outcome,[1],inactive
